Experimental findings from the supplement of paper PMC6555819 are described below.

In the first test the test system is PXR:RXRa (NR concentration 270 nM, RXRa partner concentration 90 nM). As to the kind of experiment: PBM binding z-score (relative to random genomic background probes); higher = stronger binding; sequences stand for … in GC…GCGATTGACAGCGTAGAATGAAGG
The method in brief: (§1)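 Binding z-scores were set against random background probes. The data came from custom Agilent 4×180K protein-binding microarrays carrying double-stranded probes with 34-nt variable regions, incubated 1 h with ligand-free nuclear receptor dimers. Partner-specific antibodies detected binding, and scanned fluorescence was regression-normalized.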
For the sequence GCAGACAGGTGAAACGCAGATAACTCAGGGTGGC, the PBM binding z-score is -0.239.
AGAATGAGGTTAAGATCACGGAAACAGAATACAT registered a PBM binding z-score of 1.28.
The sequence ATCGAAAGGTCGTAGGTGAGTATACCCACCCGAA displayed a PBM binding z-score of 3.12.
The same measure, in the same setting: the value for CCTATTAGTCGACCATAAGGGCAACCGAAGCTCG was 0.26; that for ACAGACAGGTGATGGAGGTAACTCAGGCTATCAT was -0.304.
TCTAGCAGGCCAGAGGGTCACTCCAGAGGTACGG returned a PBM binding z-score of 1.08.
In the case of AGAACTAGGGCACGCTGAGTTGATAGCAGAGTAG, the PBM binding z-score came to 0.214.
Consider CGTCAAAGTTCAAGGTAACTTAACAGAAAGCAGC, for which the PBM binding z-score stood at 3.79.
The sequence CCTAGCAGGCCAAACTGGGTCACTCAAGGCTTGA returned a PBM binding z-score of 1.05.
Still for that read-out and setting: the value for TAAATGAGGTTATAAGATCAGGGAACGTTGCAAA was 1; that for CCTACTGGGCCACGAAAGGTCATTAATTCAGTGA was 5.12; that for GCTGCTAGGTCAACTGATGGACAGCTAAAGCTCG was 1.05.
Sequence AATCGGAGGACAAAGGTCAGAGCTACGCCAGTGA displayed a PBM binding z-score of 3.75.
Turning to TCGAGTAGGTTAGTCGGGGCATTCAGCCAACATA, the PBM binding z-score is -0.0448.
The sequence TCATATAGGTAAACAGGTGAAATTCCGTAAGTTA gave a PBM binding z-score of 1.03.
The same measure, in the same setting: the value for CGAACTAGGTCATCCAGGACAGTGAGTACATTGA was 2.8.
Turning to ATACCAAGGTGATCGTGAGGTCGCTGATACTAAC, the PBM binding z-score was determined as 1.86.
For TCGAGTAGGTTCGTCGGGGCATTCAGCCAACATA, the PBM binding z-score was determined as 0.391.
TAGCCTAGGTCAGATAGGGCCAGTATACGCTATA had a PBM binding z-score of 1.37.
Turning to CAAACTAGGTCACCGGAAGGTCACAGTCCGCATG, the PBM binding z-score turned out to be 5.64.
The sequence CACACTAGGTCAAGGTCAAAGTCGGTTTGTGCCA had a PBM binding z-score of 5.54.
In the case of ACTATTAGTTGAGACGAGGGCAACCAATAGGTTG, the PBM binding z-score stood at 1.75.
Same read-out and setting: the value for ATATGTAGGGTAGCTGGGGTCATTCAGACTAGGC was 6.03; that for CCGAGTAGGATATGGGGCATTCAGGCAACGGTGA was -0.236.
In turn, ATCGACAGGTCGTGAGGTGAGTATACAGAAAGGC registered a PBM binding z-score of 0.904.
Same read-out and setting: the value for GCGTCTGGGGCATCAGCAGGTTACCATAACTTAA was -0.00705.
The sequence CCGACTGGGGCAAGGCTACCATAACGCACAGCCA yielded a PBM binding z-score of -0.481.
Consider CAAACTAGGTCACCGGTAGGTCAAAGTCCGCATG, for which the PBM binding z-score turned out to be 4.51.
In turn, TCTTGTAGATCAGCAGTTTAAGAAAGCTGGCCAA yielded a PBM binding z-score of 0.249.
The same measure, in the same setting: the value for CAGCCTAGGTCAGGCCCAGTATAGGAGGAACGTT was -0.0342; that for ATATATAGGTTAGCTGGGGTCATTCAGACTAGGC was 6.52.
Regarding GCTTACGGTTCAAAGGTTATAGCATGAATAGAAT, the PBM binding z-score came out at 4.71.
On the same count and under the same terms, next, AGAATGAGGTTACCGAAGATCAGGGAAACGCTTG: 1.61; AGAATGAGGTTATCCGTAGATCAGGGAAGAAAGT: 1.17.
On the same count and under the same terms, the value for TGAATGAGGTTAAAGATCAGGGAACGTGGCGTCG was 1.99; that for AGAATGAGGGTATTAAGATCAGGGAATTGCGGTC was 0.0196.
Regarding CTACCAACGTGAACAAGGTCGTTGATTACTATTC, the PBM binding z-score came out at 1.72.
In turn, ACTAGTCGGTCAGCTGAGGTCACACACAATTCGG showed a PBM binding z-score of 5.95.
CCTTGGAGGACAGAAGGTCAGAGCTGTCCGCTTT came in with a PBM binding z-score of 1.69.
Take TGTCAAGGTTCAAAGGTAACGTAAGTATCCACAC: the PBM binding z-score is 4.14.

The subject of another test is PXR homodimer (NR concentration 270 nM). The test is described as above. Put shortly: as §1
The sequence GCAGACAGGTGAAACGCAGATAACTCAGGGTGGC returned a PBM binding z-score of -0.278.
Turning to AGAATGAGGTTAAGATCACGGAAACAGAATACAT, the PBM binding z-score amounted to 0.346.
Regarding ATCGAAAGGTCGTAGGTGAGTATACCCACCCGAA, the PBM binding z-score turned out to be 0.577.
CCTATTAGTCGACCATAAGGGCAACCGAAGCTCG returned a PBM binding z-score of 0.25.
ACAGACAGGTGATGGAGGTAACTCAGGCTATCAT came in with a PBM binding z-score of -0.184.
The sequence TCTAGCAGGCCAGAGGGTCACTCCAGAGGTACGG yielded a PBM binding z-score of -0.334.
For the sequence AGAACTAGGGCACGCTGAGTTGATAGCAGAGTAG, the PBM binding z-score is -0.312.
For CGTCAAAGTTCAAGGTAACTTAACAGAAAGCAGC, the PBM binding z-score was 2.37.
As to CCTAGCAGGCCAAACTGGGTCACTCAAGGCTTGA, the PBM binding z-score is -0.482.
The same measure, in the same setting: the value for TAAATGAGGTTATAAGATCAGGGAACGTTGCAAA was 0.251.
Turning to CCTACTGGGCCACGAAAGGTCATTAATTCAGTGA, the PBM binding z-score came to 1.71.
On to GCTGCTAGGTCAACTGATGGACAGCTAAAGCTCG, for which the PBM binding z-score was -0.677.
Take AATCGGAGGACAAAGGTCAGAGCTACGCCAGTGA: the PBM binding z-score worked out at 0.501.
Same read-out and setting: the value for TCGAGTAGGTTAGTCGGGGCATTCAGCCAACATA was -0.488; that for TCATATAGGTAAACAGGTGAAATTCCGTAAGTTA was 0.625.
The sequence CGAACTAGGTCATCCAGGACAGTGAGTACATTGA had a PBM binding z-score of 8.11.
On to ATACCAAGGTGATCGTGAGGTCGCTGATACTAAC, for which the PBM binding z-score came out at 0.225.
TCGAGTAGGTTCGTCGGGGCATTCAGCCAACATA showed a PBM binding z-score of -0.361.
TAGCCTAGGTCAGATAGGGCCAGTATACGCTATA displayed a PBM binding z-score of -0.14.
In turn, CAAACTAGGTCACCGGAAGGTCACAGTCCGCATG gave a PBM binding z-score of 1.29.
Take CACACTAGGTCAAGGTCAAAGTCGGTTTGTGCCA: the PBM binding z-score turned out to be 4.08.
With ACTATTAGTTGAGACGAGGGCAACCAATAGGTTG, the PBM binding z-score was 0.385.
As for ATATGTAGGGTAGCTGGGGTCATTCAGACTAGGC, the PBM binding z-score is 3.77.
Still for that read-out and setting: the value for CCGAGTAGGATATGGGGCATTCAGGCAACGGTGA was -0.112.
Take ATCGACAGGTCGTGAGGTGAGTATACAGAAAGGC: the PBM binding z-score amounted to 0.267.
GCGTCTGGGGCATCAGCAGGTTACCATAACTTAA registered a PBM binding z-score of -0.377.
CCGACTGGGGCAAGGCTACCATAACGCACAGCCA came in with a PBM binding z-score of -0.488.
In turn, CAAACTAGGTCACCGGTAGGTCAAAGTCCGCATG returned a PBM binding z-score of 0.526.
Consider TCTTGTAGATCAGCAGTTTAAGAAAGCTGGCCAA, for which the PBM binding z-score was -0.18.
Same read-out and setting: next, CAGCCTAGGTCAGGCCCAGTATAGGAGGAACGTT: -0.609; ATATATAGGTTAGCTGGGGTCATTCAGACTAGGC: 3.94.
The sequence GCTTACGGTTCAAAGGTTATAGCATGAATAGAAT had a PBM binding z-score of 0.601.
With AGAATGAGGTTACCGAAGATCAGGGAAACGCTTG, the PBM binding z-score is -0.388.
On to AGAATGAGGTTATCCGTAGATCAGGGAAGAAAGT, for which the PBM binding z-score was found to be 0.231.
The sequence TGAATGAGGTTAAAGATCAGGGAACGTGGCGTCG gave a PBM binding z-score of 0.0833.
As for AGAATGAGGGTATTAAGATCAGGGAATTGCGGTC, the PBM binding z-score turned out to be 0.451.
The sequence CTACCAACGTGAACAAGGTCGTTGATTACTATTC had a PBM binding z-score of 1.
In turn, ACTAGTCGGTCAGCTGAGGTCACACACAATTCGG showed a PBM binding z-score of 2.63.
Sequence CCTTGGAGGACAGAAGGTCAGAGCTGTCCGCTTT gave a PBM binding z-score of 0.0669.
For the sequence TGTCAAGGTTCAAAGGTAACGTAAGTATCCACAC, the PBM binding z-score is 0.595.
